Shown is part of a subset that was picked to be rich in hits.
IDE exosite inh – displaces the probe from the exo-site of human IDE; P14735; purified IDE, FL-6b probe fluorescence polarization; active compounds read low; z-score at 20 µM; actives 6.3% (n = 17,000); AID 1259349;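 active = z-score of -3 or lower, meaning strong loss of probe binding signal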;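 also: His-tagged human IDE residues 42-1019 made in E. coli with 30 nM FL-6b probe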
Target sequence (P14735 42-1019 limits assumed): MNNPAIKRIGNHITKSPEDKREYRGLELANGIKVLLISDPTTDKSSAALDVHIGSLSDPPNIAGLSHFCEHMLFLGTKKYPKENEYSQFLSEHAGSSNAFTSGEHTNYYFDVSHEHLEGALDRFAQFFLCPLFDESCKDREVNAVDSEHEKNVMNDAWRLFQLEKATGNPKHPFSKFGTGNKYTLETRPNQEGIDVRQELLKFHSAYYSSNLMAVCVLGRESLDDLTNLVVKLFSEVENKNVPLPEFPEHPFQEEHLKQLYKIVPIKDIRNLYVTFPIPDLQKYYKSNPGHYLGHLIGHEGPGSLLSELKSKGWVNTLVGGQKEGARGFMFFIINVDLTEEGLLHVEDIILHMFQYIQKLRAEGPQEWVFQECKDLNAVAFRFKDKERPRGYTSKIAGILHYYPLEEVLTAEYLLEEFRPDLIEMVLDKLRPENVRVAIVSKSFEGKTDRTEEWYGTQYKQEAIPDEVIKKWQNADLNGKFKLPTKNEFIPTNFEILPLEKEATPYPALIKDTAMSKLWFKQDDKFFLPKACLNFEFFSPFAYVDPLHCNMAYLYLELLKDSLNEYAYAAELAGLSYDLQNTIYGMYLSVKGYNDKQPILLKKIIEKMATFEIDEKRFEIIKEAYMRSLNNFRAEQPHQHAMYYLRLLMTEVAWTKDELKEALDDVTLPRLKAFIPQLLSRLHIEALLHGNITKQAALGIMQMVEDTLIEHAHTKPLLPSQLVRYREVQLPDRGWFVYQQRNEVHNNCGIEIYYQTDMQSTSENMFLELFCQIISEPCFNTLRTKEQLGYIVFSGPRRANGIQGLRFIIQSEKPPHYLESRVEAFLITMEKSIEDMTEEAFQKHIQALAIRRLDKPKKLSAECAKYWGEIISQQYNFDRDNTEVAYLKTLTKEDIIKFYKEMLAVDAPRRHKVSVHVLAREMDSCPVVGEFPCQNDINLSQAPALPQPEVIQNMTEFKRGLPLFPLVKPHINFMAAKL
Numbers stand for hits.

Screening CN1CCCCN2[C@H](CO)[C@@H](c3ccc(C#CC4(O)CCCC4)cc3)[C@H]2C1 returned IDE exosite inh inactive.
`CCCC(=O)Nc1ccc2c(c1)C(=O)N(C)C[C@H](OC)[C@@H](C)CN(Cc1ccc(F)cc1)[C@H](C)CO2` gave IDE exosite inh inactive.
For O=C(C1CCC1)N1CC(=O)N2[C@H](C1)[C@H](c1ccc(C#CCc3ccccc3)cc1)[C@@H]2CO the results were IDE exosite inh -3.
Screening CC=Cc1ccc2n(c1=O)C[C@@H]1[C@@H](CO)[C@H](C(=O)N[C@H](C)c3ccccc3)[C@H]2N1Cc1cncnc1 (mixture of isomers) returned IDE exosite inh inactive.
Screening COc1cccc(NC(=O)N[C@@H]2CC[C@@H](CC(=O)N3CCN(C)CC3)O[C@H]2CO)c1 returned IDE exosite inh inactive.
Screening COc1cccc(-c2ccc([C@H]3[C@H](CO)N4C(=O)CN(C(=O)c5ccncc5)C[C@@H]34)cc2)c1 returned IDE exosite inh -4.6.
C/C=C/c1ccc(C2[C@H]3CNC[C@@H]2N3S(C)(=O)=O)cc1 (stereo not given in full) was read as IDE exosite inh inactive.
Screening CCCNC(=O)N1[C@H](CNC(C)=O)[C@H](c2ccc(C3=CCCC3)cc2)[C@@H]1CO returned IDE exosite inh inactive.
COc1ccc(-c2ccc([C@@H]3[C@@H](C#N)N(C(=O)NC(C)C)[C@H]3CO)cc2)cc1 was read as IDE exosite inh inactive.
For CN(C)C(=O)c1ccc(-c2ccc([C@@H]3[C@H]4CN(C(=O)C5CC5)CC(=O)N4[C@H]3CO)cc2)cc1 the results were IDE exosite inh inactive.
Screening CCC(=O)Nc1ccc2c(c1)C(=O)N(C)C[C@@H](OC)[C@H](C)CN(Cc1nccs1)[C@@H](C)CO2 returned IDE exosite inh inactive.
Cc1cccc(-c2ccc([C@@H]3[C@@H](CO)N4CCCCN(S(=O)(=O)c5cccc(C)c5)C[C@H]34)cc2)c1 was read as IDE exosite inh inactive.
Screening O=C(c1ccccc1)N1CC(=O)N2[C@H](C1)[C@H](c1ccc(/C=C/c3ccccc3)cc1)[C@@H]2CO returned IDE exosite inh inactive.
O=C1CN(S(=O)(=O)c2ccccc2)C[C@H]2[C@@H](c3ccc(C4=CCCC4)cc3)[C@@H](CO)N12 was read as IDE exosite inh inactive.
`CO[C@H](CN(C)C(=O)c1cnccn1)[C@@H](C)CN([C@H](C)CO)S(=O)(=O)c1ccccc1` gave IDE exosite inh inactive.
Screening C/C=C/c1ccc2c(c1)[C@H]1[C@H](CCN1C(=O)c1ccc3c(c1)OCO3)[C@H](CO)N2 returned IDE exosite inh inactive.
COc1ccc(-c2ccc([C@@H]3[C@H]4CN(Cc5ccc(F)cc5)CC(=O)N4[C@H]3CO)cc2)cc1 was read as IDE exosite inh inactive.
`COc1ccc(C#Cc2ccc([C@H]3[C@@H](CO)N4CCCCN(C(=O)Nc5ccccc5)C[C@@H]34)cc2)cc1` gave IDE exosite inh inactive.
For CN(C)C(=O)c1cccc(-c2ccccc2[C@@H]2[C@@H](C#N)N(C(=O)C3CCCCC3)[C@H]2CO)c1 the results were IDE exosite inh inactive.
`O=C(Nc1cccc(F)c1)N1CCCCN2[C@H](C1)[C@H](c1ccc(C#Cc3ccccc3)cc1)[C@@H]2CO` gave IDE exosite inh inactive.
Screening O=C(CN1CCOCC1)N1CCCCN2[C@H](CO)[C@@H](c3ccc(Br)cc3)[C@H]2C1 returned IDE exosite inh inactive.
For N#C[C@@H]1[C@@H](c2ccc(-c3ccncc3)cc2)[C@@H](CO)N1C(=O)Cc1ccccc1 the results were IDE exosite inh inactive.
O=C(Cc1cccnc1)N1[C@H](CO)[C@H](c2ccccc2)[C@H]1CNCC1CCC1 was read as IDE exosite inh inactive.
Screening CCS(=O)(=O)Nc1ccc2c(c1)C(=O)N(C)[C@@H]1CC[C@@H](CC(=O)NC3CCCCC3)O[C@@H]1CO2 returned IDE exosite inh inactive.
`O=C(NC1CCCCC1)N1CC(=O)N2[C@H](C1)[C@H](c1ccc(/C=C/c3ccccc3)cc1)[C@@H]2CO` gave IDE exosite inh -3.9.
CCS(=O)(=O)N1CCCCN2[C@H](C1)[C@@H](c1ccc(-c3ccccc3C)cc1)[C@@H]2CO was read as IDE exosite inh -8.8.
CC(C)C#Cc1ccc([C@H]2[C@@H](CO)N3C(=O)CN(C(=O)C4CCCCC4)C[C@@H]23)cc1 was read as IDE exosite inh inactive.
`Cc1ccc(-c2ccc([C@@H]3[C@@H](CO)N4C(=O)CN(C(=O)c5cccnc5)C[C@H]34)cc2)cc1` gave IDE exosite inh inactive.
CCC(=O)N1CC2(C1)CN(Cc1cccc(Cl)c1)[C@@H](CO)c1[nH]c3cc(OC)ccc3c12 was read as IDE exosite inh -3.34.
`COc1ccc(-c2ccc([C@@H]3[C@H](CO)N4C(=O)CN(C(=O)c5cccnc5)C[C@@H]34)cc2)cc1` gave IDE exosite inh inactive.
Screening CC(C)CC#Cc1ccc([C@@H]2[C@@H](CO)N3C(=O)CN(C(=O)c4ccc5c(c4)OCO5)C[C@@H]23)cc1 returned IDE exosite inh inactive.
For O=C(Nc1ccccc1F)N1CCCCN2[C@H](C1)[C@H](c1ccc(C#Cc3cccnc3)cc1)[C@@H]2CO the results were IDE exosite inh inactive.
`COc1cccc(-c2ccc([C@H]3[C@@H](C#N)N(C(=O)c4ccccn4)[C@@H]3CO)cc2)c1` gave IDE exosite inh -4.3.
Screening COc1ccccc1NC(=O)N1CCCCN2[C@H](CO)[C@@H](c3ccc(C#Cc4ccccc4)cc3)[C@H]2C1 returned IDE exosite inh inactive.
`O=C(CN1CCOCC1)N1CCCCN2[C@H](CO)[C@@H](c3ccc(C#Cc4ccccc4)cc3)[C@H]2C1` gave IDE exosite inh -3.3.
Screening CS(=O)(=O)N1[C@@H](CO)[C@@H](c2ccccc2)C12CN(C(=O)c1ccccc1F)C2 returned IDE exosite inh inactive.
`O=C(c1cnccn1)N1CC(=O)N2[C@H](CO)[C@@H](c3ccc(C4=CCCCC4)cc3)[C@H]2C1` gave IDE exosite inh inactive.
`O=C1CN(S(=O)(=O)Cc2ccccc2)C[C@H]2[C@H](c3ccc(C#Cc4ccccc4)cc3)[C@H](CO)N12` gave IDE exosite inh inactive.
O=C(CN1CCOCC1)N1CCCCN2[C@H](CO)[C@@H](c3ccc(Br)cc3)[C@@H]2C1 was read as IDE exosite inh inactive.
For N#C[C@H]1[C@@H](c2ccccc2)[C@@H](CO)N1S(=O)(=O)c1ccc(F)cc1 the results were IDE exosite inh inactive.
`O=C(C1CCCCC1)N1CC(=O)N2[C@H](C1)[C@@H](c1ccc(C#CCc3ccccc3)cc1)[C@@H]2CO` gave IDE exosite inh inactive.
`COc1ccccc1-c1ccccc1[C@@H]1[C@@H](C#N)N(C(=O)CN(C)C)[C@H]1CO` gave IDE exosite inh inactive.
CCS(=O)(=O)Nc1ccc2c(c1)C(=O)N(C)C[C@@H](OC)[C@H](C)CN(C(=O)c1ccc3c(c1)OCO3)[C@H](C)CO2 was read as IDE exosite inh inactive.
COc1ccccc1-c1ccc([C@@H]2[C@@H](CO)N(C(=O)C3CCC3)[C@H]2C#N)cc1 was read as IDE exosite inh -6.5.
Screening N#C[C@H]1[C@@H](c2ccc(-c3ccncc3)cc2)[C@@H](CO)N1C(=O)Cc1ccccc1 returned IDE exosite inh inactive.
`O=C(Nc1ccccc1)N1CCCCN2[C@H](CO)[C@H](c3ccc(C4=CCCCC4)cc3)[C@@H]2C1` gave IDE exosite inh inactive.

Bioassay records from PubChem.
